RORgamma inh: qHTS for inhibitors of ROR gamma transcriptional activity. Nuclear receptor ROR-gamma (Mus musculus), P51450. Drosophila S2 Gal4-RORgamma UAS-luciferase reporter, 20 h. Potency, µM (series often up to 53.6 µM), for inactives: at the top dose activity change, negative = inhibition, usual class: inhibitors. 310,000 tested, 5.4% active; note: nearly all actives have a fitted effect of over 60% in size
Target sequence (P51450 whole entry, looked up, the tested form may be a part): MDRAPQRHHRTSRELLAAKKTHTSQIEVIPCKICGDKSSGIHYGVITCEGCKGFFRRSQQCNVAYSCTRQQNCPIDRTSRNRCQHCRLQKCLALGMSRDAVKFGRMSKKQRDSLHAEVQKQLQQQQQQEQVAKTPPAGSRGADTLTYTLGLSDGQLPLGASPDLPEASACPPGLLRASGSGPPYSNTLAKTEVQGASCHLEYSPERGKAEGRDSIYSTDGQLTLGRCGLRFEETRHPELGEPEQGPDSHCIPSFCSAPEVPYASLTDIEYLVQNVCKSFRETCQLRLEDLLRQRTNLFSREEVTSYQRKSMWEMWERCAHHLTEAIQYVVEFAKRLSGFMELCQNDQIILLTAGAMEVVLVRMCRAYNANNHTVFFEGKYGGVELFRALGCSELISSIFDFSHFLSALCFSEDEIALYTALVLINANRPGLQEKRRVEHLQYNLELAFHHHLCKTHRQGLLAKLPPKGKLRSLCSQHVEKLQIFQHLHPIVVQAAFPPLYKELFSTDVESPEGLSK
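Schneider cells (Drosophila), stable Gal4 DBD–ROR gamma + UAS-luc; 1 hr cmpd preincubation; Cu2+ induction 700 uM final; 20 hr ambient; luminescence.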
KinaseGlo FLuc: Counterscreen for Luciferase (Kinase-Glo TM) Inhibition | Luciferin 4-monooxygenase (Photuris pensylvanica), Q27757 | Kinase-Glo luciferase, ATP luminescence, 8 min | Potency, µM (doses to about 38.3 µM), for inactives: top-dose activity change, negative = inhibition, actives largely listed as inhibitors | 200,000 tested, 0.28% active; note: nearly all actives have a fitted effect of over 60% in size
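Inhibition of Kinase-Glo luciferase light generation was assessed at 10 uM ATP in pH 7.2 imidazole buffer, with luminescence measured after eight minutes at ambient temperature.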
VP16 counter: VP16 counterscreen qHTS for inhibitors of ROR gamma transcriptional activity; Drosophila S2 Gal4-VP16 UAS-luciferase, luminescence, 20 h; Potency, µM (highest dose often 53.6 µM), for inactives: at the highest dose activity, negative = inhibition, actives largely listed as inhibitors; 310,000 tested, 3.5% active;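 note: Gal4-VP16 expression switched on by copper sulfate through the metallothionein promoter; nearly all actives have a fitted effect of over 50% in size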
The depositor's hits bear a star; [ ] = remark or other dose. Sampled rows, rich in hits. Any-hit rate of the full collection: about 6.2%. Calls come from the whole dose curve; as a rule, active = well fitted curve in the direction sought with a large enough effect; inconclusive = small, poorly fitted or top-dose-only effect, or another doubt; inactive = no such curve, though single readings can be large; an effect the other way counts as inactive or inconclusive. % is set by controls: 0 for no effect and ±100 for the full control effect; potency is the fitted concentration of half-maximal effect.

Results for O=C(Cc1ccccc1Nc1c(Cl)cccc1Cl)OCO/N=[N+](\[O-])N1CCCC1 ?
RORgamma inh: inconclusive; VP16 counter: 17.8µM*

What do the screens show for `Cc1cccc(NC(=O)[C@@H]2CCCN2C(=O)OC(C)(C)C)c1`?
RORgamma inh: -16.8%; VP16 counter: -5.0%

How did O=C1/C(=C/c2ccccc2Cl)SC(=S)N1CCC(=O)N1CCCCC1CCO (configuration not stated) do in these assays?
RORgamma inh: -35.2%; VP16 counter: -2.8%

What do the screens show for `COC(=O)C1=C(C(=O)OC)[C@@H]2Nc3ccccc3[C@@]23C[C@@H](C(=O)OC)N(S(=O)(=O)c2ccc4c(c2)OCCN4C)C3=N1`?
KinaseGlo FLuc: -4.6%[7.66 µM]

Results for COc1ccc(OC)c2sc(N(CCN(C)C)C(=O)/C=C/c3cccs3)nc12 ?
RORgamma inh: 15.8µM*; VP16 counter: 10µM*

How did CCN(CC)C(=O)CSc1nc2cc(S(=O)(=O)N3CCOCC3)ccc2n1CC do in these assays?
RORgamma inh: 1.9%; VP16 counter: -2.2%

How did COc1ccc(CC(=O)NNC(=O)c2c(-c3ccccc3Cl)noc2C)cc1OC do in these assays?
RORgamma inh: 15.5%; VP16 counter: -13.4%

What do the screens show for `CC1CCCC(C)N1C(=O)COC(=O)Cc1ccc(F)cc1` (configuration not stated)?
RORgamma inh: -2.0%; VP16 counter: 23.0%

How did Cc1cnc(CNc2nc(-c3ccccc3Cl)nc3ccccc23)cn1 do in these assays?
RORgamma inh: 6.8%; VP16 counter: -21.0%

What do the screens show for `Cc1ccc(CN2CCN(Cc3ccc(C)s3)CC2CCO)cc1` (configuration not stated)?
RORgamma inh: -16.5%; KinaseGlo FLuc: 1.6%; VP16 counter: -1.6%

What do the screens show for `CCOC(=O)CCCCC(=O)c1[nH]c(=O)[nH]c1CSc1nnc2c3cc(Br)ccc3n(C)c2n1`?
RORgamma inh: 5.01µM*; KinaseGlo FLuc: 2.9%; VP16 counter: inconclusive

Results for CC(Oc1ccccc1)C(=O)NC1C(=O)N2C(C(=O)O)C(C)(C)S[C@@H]12 (some centres not stated) ?
RORgamma inh: -13.6%; KinaseGlo FLuc: -3.0%; VP16 counter: -0.6%

What do the screens show for `O=C(CNc1ccccc1)N/N=C/c1c(O)ccc2ccccc12`?
RORgamma inh: 1.58µM*; VP16 counter: 2.82µM*

Results for CCOC(=O)/C=C1/N(C)c2ccccc2C1(C)C ?
RORgamma inh: -12.2%; VP16 counter: -3.8%

Results for FC(F)(F)c1n[nH]c(=S)n1/N=C/c1ccco1 ?
RORgamma inh: -13.8%; KinaseGlo FLuc: 0.3%; VP16 counter: 11.7%

How did CC(NC(=O)/C(C#N)=C/c1ccco1)c1ccccc1 (configuration not stated) do in these assays?
RORgamma inh: -9.1%; VP16 counter: inconclusive

How did CCN(CC)CCn1c(NCc2ccc(C)o2)nc2ccccc21 do in these assays?
RORgamma inh: 0.501µM*; KinaseGlo FLuc: -3.2%; VP16 counter: 3.1%

Results for CCN(CC)CCCC(C)NC(=O)c1ccc(-n2c(=O)c(=O)[nH]c3ccccc32)cc1 (configuration not stated) ?
KinaseGlo FLuc: -0.6%

How did COc1ccc(/C=N/NC(=S)Nc2cc(C(F)(F)F)ccc2Cl)cc1 do in these assays?
RORgamma inh: 0.355µM*; VP16 counter: 3.98µM*

What do the screens show for `CCC1NC(=O)C(NC(=O)c2ncccc2O)C(C)OC(=O)C(c2ccccc2)NC(=O)C2CC(=O)CCN2C(=O)C(Cc2ccccc2)N(C)C(=O)C2CCCN2C1=O` (configuration not stated)?
RORgamma inh: 32.5%; VP16 counter: -3.5%

What do the screens show for `O=[N+]([O-])c1cc(F)c2cccnc2c1O`?
RORgamma inh: 1.26µM*; VP16 counter: 3.16µM*

What do the screens show for `Cc1sc(NC(=O)c2ccco2)c(CN2CCN(Cc3ccccc3)CC2)c1C`?
RORgamma inh: 15.9%; KinaseGlo FLuc: -4.8%; VP16 counter: -8.2%

What do the screens show for `CCC1=NN(C(=O)c2ccc(Br)cc2)C(O)(c2ccc(C)cc2)C1` (configuration not stated)?
RORgamma inh: 12.6µM*; KinaseGlo FLuc: -1.6%; VP16 counter: 11.2µM*

How did CCOc1ccc(C(=O)Nc2cc(C)ccn2)cc1 do in these assays?
RORgamma inh: 8.91µM*; KinaseGlo FLuc: 12.6µM*; VP16 counter: 10µM*

Results for Cc1cc(C)c(C)c(OCC(=O)NCC2CCCO2)c1 (configuration not stated) ?
RORgamma inh: -28.5%; KinaseGlo FLuc: -1.8%; VP16 counter: -9.7%

Results for Cc1ccc(C(=O)N/N=C\c2ccc([N+](=O)[O-])s2)cn1 ?
RORgamma inh: 2.82µM*; KinaseGlo FLuc: 0.8%; VP16 counter: 3.16µM*

Results for FC(F)(F)c1cc(Nc2ccccc2)nc(-c2ccccn2)n1 ?
RORgamma inh: 2µM*; VP16 counter: 4.47µM*

How did CC(/C=C/c1ccccc1)=N/NC(=O)CNC(=O)c1ccc2c(c1)OCO2 do in these assays?
RORgamma inh: -2.8%; KinaseGlo FLuc: -3.3%; VP16 counter: -12.0%

Results for O=C(NCC1CCN(C(=O)c2ccc([N+](=O)[O-])cc2)CC1)c1ccc([N+](=O)[O-])cc1 ?
RORgamma inh: 0.3%; VP16 counter: -0.5%

What do the screens show for `Cc1cccc(C(=O)Nc2ccccc2C(=O)NCc2ccco2)c1`?
RORgamma inh: inconclusive; VP16 counter: 1.3%

Results for CCNS(=O)(=O)c1cc(OC)ccc1OC ?
RORgamma inh: -14.4%; KinaseGlo FLuc: -1.9%; VP16 counter: -1.6%

What do the screens show for `CC(=O)Nc1ccc(N=Cc2c(O)ccc3ccccc23)cc1`?
RORgamma inh: inconclusive; VP16 counter: -2.5%

Results for S=C(NCCc1c[nH]c2ccccc12)NC1CCCC1 ?
RORgamma inh: -5.5%; KinaseGlo FLuc: 3.5%; VP16 counter: -8.6%

How did Cn1ccnc1C1CCCCN1Cc1nc(Cc2cccc(C(F)(F)F)c2)no1 (configuration not stated) do in these assays?
RORgamma inh: 7.08µM*; KinaseGlo FLuc: 3.4%; VP16 counter: inconclusive

Results for CCOC(=O)c1cc(C)sc1NC(=O)CSc1nccn1C ?
RORgamma inh: -20.5%; VP16 counter: -5.7%

How did COC(=O)c1[nH]c2cc(OC)c(OC)cc2c1NC(=O)c1cccc(OC)c1 do in these assays?
RORgamma inh: 18.5%; KinaseGlo FLuc: -4.0%; VP16 counter: -3.8%

How did O=C(NC(=S)Nc1ccccc1N1CCOCC1)c1ccc([N+](=O)[O-])cc1 do in these assays?
RORgamma inh: 8.91µM*; KinaseGlo FLuc: 12.4%; VP16 counter: inconclusive

Results for COC(=O)c1ccc(NC(=O)CN2C(=O)c3ccccc3S2(=O)=O)cc1 ?
RORgamma inh: -28.0%; VP16 counter: -2.8%

What do the screens show for `COc1cc2c(cc1OC)C1O[C@](CCCCN3C(=O)c4ccccc4C3=O)(C2)Oc2c1c(=O)oc1ccc(F)cc21`?
RORgamma inh: -6.8%[10 µM]; VP16 counter: -0.2%[10 µM]

Results for Cc1cc(C(=O)NC2CCCc3c2cnn3-c2ccc(C)c(C)c2)no1 (configuration not stated) ?
RORgamma inh: inconclusive; VP16 counter: -24.2%

How did Cc1ccc(-c2nc(-c3ccccc3)no2)cc1 do in these assays?
RORgamma inh: 10µM*; KinaseGlo FLuc: -28.6%; VP16 counter: 12.6µM*

What do the screens show for `CC(=O)N(C(C)=O)c1ncnc2c1c(-c1ccc(Cl)cc1)nn2C(C)(C)C`?
RORgamma inh: 11.2µM*; KinaseGlo FLuc: 1.3%; VP16 counter: -25.0%

Results for O=C(CNC(=S)N(Cc1ccccc1)Cc1ccccc1F)NCc1ccc(Cl)cc1 ?
RORgamma inh: 2µM*; KinaseGlo FLuc: 1.4%; VP16 counter: -15.4%

From PubChem
